{"source": "paper PMC12136788", "binders": {"B1": {"name": "chr7:149068622:149068623:-_ENSMUSG00000025139_ENSMUST00000001950|mus_hu|mus_mus_mus_hu_False|78_88 (ssRNA)", "RNA": "GGGAGUUCUACAGUCCGACGAUCGUGAGGCCUCUGAGUGUGGCUUGUGCUCUGCAGUGUCUGCAGUUUGUUAAUAUCACGGAACAUACCAUCUAGAACGUUCCAGUCCCGCCUGACACCUUCAUUCCCAAUGGAGAAGAAAUCCAACAGAGGAUUGAGCAUCA"}, "B2": {"name": "chr5:135101456:135101457:-_ENSMUSG00000040731_ENSMUST00000036125|mus_mus|motif|central (ssRNA)", "RNA": "GGGAGUUCUACAGUCCGACGAUCACCCAAGAGUGCACCGUCAUAAGUCAGAGCCUCCUUCAGGGAAUCCACCUCAUCAAAUUCGGCAUAGCAGAACCCUUUAAAUUUGUCUGUGUCUUUGUCUCUGACUAGCCGCACACUCCGCAACAGAGGAUUGAGCAUCA"}, "B3": {"name": "chrX:130830059:130830060:+_ENSMUSG00000033578_ENSMUST00000037687|mus_mus|FALSE|FALSE (ssRNA)", "RNA": "GGGAGUUCUACAGUCCGACGAUCGGGCCAUGAUAGUUAUGGUUCGUGGGGAUGCCAUGGGGUCACCAAGGCAGGUCCCAACUAAUCCCUCUGCUUUGCGCAGCCCGGCUGUCAAGGCGCAGGCAGUUAGCACAGGGAGAGCUACAACAGAGGAUUGAGCAUCA"}, "B4": {"name": "chr1:163117127:163117128:-_ENSG00000143248_ENST00000313961|hu_mus|FALSE|FALSE (ssRNA)", "RNA": "GGGAGUUCUACAGUCCGACGAUCUGCUACAAAGGAUGUAACUCAACUCACAGGGCAACUUUUGGAAGCCUGACCAGAUGACUACUUGAUUAGCUCCUUAUAAAAUUCAGAGCGCACAAAGCGGGGCAGAGAAUCCUUCUCCAUCAACAGAGGAUUGAGCAUCA"}, "B5": {"name": "139258410_139258530_201_CDS_ENSG00000114115_ENST00000232219|human|control|control (ssRNA)", "RNA": "GGGAGUUCUACAGUCCGACGAUCGCGGGACGGCUGGAGACUGCCGGGACAGCGGCUGCCGGUGCUACGCGGGUGGUGGGCGGCCCGGAAAUGAGCGCCCUCCGGGGACAGGGGGCUCUGCGGGGCGGCGACAGCUGGAUUCCCCAACAGAGGAUUGAGCAUCA"}, "B6": {"name": "chr17:56552419:56552420:-_ENSMUSG00000013236_ENSMUST00000086828|mus_mus|motif|central (ssRNA)", "RNA": "GGGAGUUCUACAGUCCGACGAUCUUUGUUUUUUUCUUAAAAAAAAAAAAGAAAAAAAGAAAAAGAAAAAAAAUAUACACGGUUAAAAAAAAAUAAGAAAAAAAAUGUUGCCAAAAGGCAGGCAGGGGAGUGCGGAAGCAGAGGCAACAGAGGAUUGAGCAUCA"}, "B7": {"name": "chr2:65539780:65539781:-_ENSG00000198369_ENST00000356388|hu_hu|motif|central (ssRNA)", "RNA": "GGGAGUUCUACAGUCCGACGAUCUUUGCAAAACAACAAGCAAAAUUUCUUACUUCACUAGUAUCCUAUUCUAAUAUUGCGGAAUUUUUAGAAGUGGUGGCAACACAAUUUAAAAAAUGUUCUACUUUAGGGGUAAUGGGGAGGCAACAGAGGAUUGAGCAUCA"}, "B8": {"name": "chr17:56552419:56552420:-_ENSMUSG00000013236_ENSMUST00000086828|mus_mus|FALSE|FALSE (ssRNA)", "RNA": "B6 RNA with G80U, G81A"}, "B9": {"name": "chr17:56552419:56552420:-_ENSMUSG00000013236_ENSMUST00000086828|mus_mus|mus_mus_mus_hu_False|18_28 (ssRNA)", "RNA": "GGGAGUUCUACAGUCCGACGAUCAAAAAAUACACUAUUUAAAAAAAAUGAAAUGUCACGGGAUACAGUUACACUGAGAGUUUUAAAAGAAAGCUGGAUUCUGGUCCUUGCCAAAAGGCAGGCAGGGGCAGAGCGGGGAGGAGCCAACAGAGGAUUGAGCAUCA"}, "B10": {"name": "chr7:54825262:54825263:-_ENSG00000132432_ENST00000352861|hu_hu|hu_hu_hu_mus_False|48_98 (ssRNA)", "RNA": "GGGAGUUCUACAGUCCGACGAUCCUGCCGGCUGGGCACAAACUGCAGCAUUACCUGAUCCAUGUUUGUUGGAUGGCGGAUUGAGAGUGCCAGGGACCGUAGCUCAGGAGAGAACCGAGCCCAACGGAACCGGAAGCUGGCAACCAACAGAGGAUUGAGCAUCA"}, "B11": {"name": "chr3:95023916:95023917:-_ENSMUSG00000053192_ENSMUST00000065482|mus_mus|FALSE|FALSE (ssRNA)", "RNA": "GGGAGUUCUACAGUCCGACGAUCUAAAUAAAUAAAUAAAUAAAUAUAGAUAGAUAAAUAAGUACGUACAUACAUACAAACCUACAAUUCAAUUGGCAGAUUCAUCAGCACCACCAGCACAAUAGAGGGAAGAGAACAAGAUUACAACAGAGGAUUGAGCAUCA"}, "B12": {"name": "chr1:34870196:34870197:-_ENSMUSG00000037503_ENSMUST00000047534|mus_hu|motif|central (ssRNA)", "RNA": "GGGAGUUCUACAGUCCGACGAUCAUCUGAGCUCAUCUCAUCAGAUUGCAUAAAAAAUUAAAAUAGUAUCAAUUGACACCGGACUGAACUGGCUCAGGAUGGAAAUUCCAUUCCUUGGCAUGGAUACGUAAGUUCAAUGCAGAGCAACAGAGGAUUGAGCAUCA"}, "B13": {"name": "chr3:148802587:148802588:-_ENSG00000071794_ENST00000310053|hu_mus|hu_hu_hu_mus_False|28_38 (ssRNA)", "RNA": "GGGAGUUCUACAGUCCGACGAUCUCCAACAACUUGUCCUCUCAUAGUUCCAAAUAAAACCAAAUCUUGCUCUUCAUCACUCGUUAGGAAGUCAUCUGGAGGGAUAACAUCUUGGAAUUCAAAAUGUGGCAAGAAAGUUGAGUACAACAGAGGAUUGAGCAUCA"}, "B14": {"name": "chr3:95023916:95023917:-_ENSMUSG00000053192_ENSMUST00000065482|mus_mus|motif|central (ssRNA)", "RNA": "B11 RNA with U82G, A83G"}, "B15": {"name": "chr17:64801638:64801639:+_ENSG00000154229_ENST00000413366|hu_mus|hu_hu_hu_mus_False|78_78 (ssRNA)", "RNA": "GGGAGUUCUACAGUCCGACGAUCUAUAUAUAUAUAUACAUAUGUACACAUAUAUAGUAAGAGCCUAGUUAAACGUGUAAAGUAGCCAUUCAUUUUUAAAAUUACAUCUACAUUAAAAAAUUAAUAUAUCUGAUAGAGUGCCAGCAACAGAGGAUUGAGCAUCA"}, "B16": {"name": "17587070_17598549_148_CDS_ENSMUSG00000015733_ENSMUST00000015877|mouse|control|control (ssRNA)", "RNA": "GGGAGUUCUACAGUCCGACGAUCGUGAAUGAUGAAUUUUGCUGCUAUACGAACCUUCUCCUCAUCGGACAACUGCUCCUCCAGAUCCGCCAUCUUCCUUCUGGCGACAGACCGUGGCGCUGGUGGCAGCAGCGGCCACCUGACCAACAGAGGAUUGAGCAUCA"}, "B17": {"name": "33058320_33060047_1444_CDS_ENSG00000170266_ENST00000307363|human|control|control (ssRNA)", "RNA": "GGGAGUUCUACAGUCCGACGAUCUCCCUGGGGGAUCCCAUCCACAGCAACAUAUGCUCGAUCGUGGACUCCAUUGAGGGGUGAAGAGAGAGGUGCUGGGUUGCUGCAAUCUUGAGGAAGUGUUGUCCGGUACAGCACAAACCCCAACAGAGGAUUGAGCAUCA"}, "B18": {"name": "chr5:145543945:145543946:-_ENSG00000133706_ENST00000545646|hu_hu|hu_hu_hu_mus_True|18_98 (ssRNA)", "RNA": "GGGAGUUCUACAGUCCGACGAUCCUGAACGGCCAGUGGCGGGAAAUAAUCAAGCCAGUGCUCUGCUUCAGAAAACUUCACUAUGUCGUCAUCAGAGAGCCCAAGGGAUUUCAUAAUGCCCCACUGGUACUUAGAAGAUCCUGCCAACAGAGGAUUGAGCAUCA"}, "B19": {"name": "74491169_74493004_2024_3pUTR_ENSMUSG00000020745_ENSMUST00000021091|mouse|control|control (ssRNA)", "RNA": "GGGAGUUCUACAGUCCGACGAUCAUCAACGGCACUCCCACACCUUUACUGUUUGAUCUACACUGCCAGUAACCACAUAGGGUGCCGUCUUAUGGAAAUCCAAGGAGGUAACAAAGUGUUCAUGCGCAUUGAGGGUCUUCAUGCCAACAGAGGAUUGAGCAUCA"}, "B20": {"name": "chr10:36858571:36858572:-_ENSMUSG00000069662_ENSMUST00000092584|mus_hu|FALSE|FALSE (ssRNA)", "RNA": "GGGAGUUCUACAGUCCGACGAUCAUAAAAAAAUUUUAGUCGAAGAGAUCAAAAAGCAGCAGCACAGGAGGGAGGGAAAAAGGGUGGAAAAGUCGAGCACAAAAAAAGGAGCCCAAGUGUAGUUCGAAAAAAAAAGAAGUAAUACAACAGAGGAUUGAGCAUCA"}, "B21": {"name": "chr10:36858571:36858572:-_ENSMUSG00000069662_ENSMUST00000092584|mus_mus|FALSE|FALSE (ssRNA)", "RNA": "GGGAGUUCUACAGUCCGACGAUCAUAAAAAAUUUUUAGUCGAAGAGAUCAAAAAAGCAGCAGCGCAGGAAGGAGGGAAAAAGGUGGAAAAGUCGAGCACAAAAAAGGAGCCCAAGUGUAGUUUUUUUAAAAAAAGAAGUAAUACAACAGAGGAUUGAGCAUCA"}, "B22": {"name": "72182037_72182157_980_3pUTR_ENSG00000148730_ENST00000373218|human|control|control (ssRNA)", "RNA": "GGGAGUUCUACAGUCCGACGAUCCCAGAGGAAAGAAAGGAAGUGGACCUCAAAACAGUGUCACAGGGUAACGCUACCAGAGUUGCACAAGCUGUGCUCUGUCCCGAGGGACGAAUACCUCAAGGUAAAAGGGAAAGCAGCUCUCAACAGAGGAUUGAGCAUCA"}}, "note": "Numbering of substitutions follows the chain as printed. The full ranking holds about 24,000 sequences; the median of “enrichment r” is about 0.99, and the highest 2% start at about 3.7. Many of the other results were omitted from the sample, so the highest values are more common in it than they were.", "data": [{"target": "T1, UNK ZnF1-3 (human, UniProt Q9C0B0 31-174)", "T1 sequence": "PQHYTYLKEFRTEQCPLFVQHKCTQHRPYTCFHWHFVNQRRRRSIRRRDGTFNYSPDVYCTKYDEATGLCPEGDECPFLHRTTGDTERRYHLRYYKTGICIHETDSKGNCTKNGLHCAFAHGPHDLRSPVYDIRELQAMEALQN", "experiment": "nsRBNS (natural sequence RNA bind-n-seq); RBNS binding buffer (assumed for nsRBNS): 25 mM Tris pH 7.5, 150 mM KCl, 3 mM MgCl2, 0.01% Triton X-100, 500 ug/ml BSA, 20 U/ml SUPERase-In, 4 C; UNK is unkempt and MSI1 is Musashi-1; names of the RNAs are library labels; protein concentration not given here; high values mean tight binding", "units": {"binding signal": "enrichment R"}, "values": [{"binder": "B1", "binding signal": 0.733}, {"binder": "B2", "binding signal": 0.437}, {"binder": "B3", "binding signal": 0.967}, {"binder": "B4", "binding signal": 1.14}, {"binder": "B5", "binding signal": 1.1}, {"binder": "B6", "binding signal": 15.8}, {"binder": "B7", "binding signal": 3.44}, {"binder": "B8", "binding signal": 19.2}, {"binder": "B9", "binding signal": 3.67}, {"binder": "B10", "binding signal": 1.44}, {"binder": "B11", "binding signal": 7.35}, {"binder": "B12", "binding signal": 1.43}, {"binder": "B13", "binding signal": 1.19}, {"binder": "B14", "binding signal": 19.9}, {"binder": "B15", "binding signal": 1.53}, {"binder": "B16", "binding signal": 0.822}, {"binder": "B17", "binding signal": 0.932}, {"binder": "B18", "binding signal": 0.932}, {"binder": "B19", "binding signal": 0.744}, {"binder": "B20", "binding signal": 4.29}, {"binder": "B21", "binding signal": 11.7}, {"binder": "B22", "binding signal": 0.893}]}]}
